Assay results reported in PubChem BioAssay (NCI).
About 83,000 compounds went through this panel and 20% of them were active in at least one assay; those are over-represented in the sample as a whole.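 Step 1: grow cells in 96-well plates. Step 2: add test compound at a single concentration. Step 3: incubate 48 h. Step 4: record percent growth.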 Active and inactive are the calls of the source. Rule for the calls: active = growth percent below 10; inactive = the rest.

What follows are molecules tested on HL-60(TB) leukemia (assay: NCI-60 one-dose screen, 48 h (100 = growth as untreated, 0 = no growth, -100 = all killed)). Details: 10 µM unless noted.

Row | Structure (SMILES) | growth
1 | NC(=S)NN=C1CCCCC1 | 74.1% (inactive)
2 | CCN(CC)CCCC(C)Nc1c2ccc(C)cc2nc2ccc(OC)cc12 (stereo not given) | 11.4% (inactive)
3 | COc1cc(CCNc2cnc3cc(N)cc(N)c3n2)cc(OC)c1 | 27.9% (inactive)
4 | Cc1ccc(S(=O)(=O)NN/C(N)=N\S(=O)(=O)c2cc(C)c(Cl)cc2SCc2ccccc2)cc1 | 83.6% (inactive)
5 | CCNCCNc1cc(C2CCCCC2)c(C#N)c2nc3ccccc3n12 | -62.4% (active)
6 | Nc1nc(Nc2ccccc2)c(C=Nc2ccccc2)c(=O)[nH]1 | 98.9% (inactive)
7 | CC(O)CN1CC(O)=C(c2nc3ccccc3s2)C1=N (stereo not given) | 93.8% (inactive)
8 | COc1ccc(-c2nc3sccn3c2/C=C/C(=O)c2cc(F)cc(F)c2)cc1 | 60.4% (inactive)
9 | COc1ccc(C2OC(c3cc(-c4cc5ccccc5o4)nn3-c3ccccc3)=NN2C(C)=O)cc1 (stereo not given) | 84.3% (inactive)
10 | N=c1c2c(-c3ccccc3)c(-c3ccccc3)oc2ncn1NC(=O)c1cccnc1 | 99.7% (inactive)
11 | O=C1c2ccccc2-c2nccc3cc(Cl)nc1c23 | 1.84% (active)
12 | O=C1Nc2ccccc2C1=NC1CCCCC1 | 110% (inactive)
13 | O=C(CCN1CCCC1)Nc1ccc2c(NCCCc3ccccc3)c3ccccc3nc2c1 | -55.6% (active)
14 | Nc1cc2c(cc1Cl)-c1ccc([N+](=O)[O-])cc1/C2=N\O | 89.5% (inactive)
15 | C=C1C(=O)O[C@H]2[C@H]1CC/C(CNC(=O)/C=C/c1cc(OC)c(OC)c(OC)c1)=C\CC[C@@]1(C)O[C@@H]21 | -33.3% (active)
16 | OCCOc1ccc(-c2cc(-c3ccccn3)nc(-c3ccccn3)c2)cc1 | -36.1% (active)
17 | C[C@@H](Oc1cc(-c2cnn(C3CC4(CCCNC4)C3)c2)cnc1N)c1c(Cl)ccc(F)c1Cl (stereo not given in full) | -41% (active)
18 | COc1ccc2cc(-c3ccnc4c(N=Nc5ccc(Cl)cc5)c(N)nn34)ccc2c1 | 98.8% (inactive)
19 | CN1CCN(c2ccc(Nc3ncc(C(N)=O)c(NCCCNC(=O)C4CCC4)n3)cc2)CC1 | -36.3% (active)
20 | COc1ccccc1OCC(O)CO (stereo not given) | 74.1% (inactive)

Row | Structure (SMILES) | growth
21 | CCn1cc(C(=O)NN=C2CCCC2)c(=O)c2ccc(C)nc21 | 98.8% (inactive)
22 | Cc1ccccc1N1C(=O)c2cc(S(N)(=O)=O)c(Cl)cc2NC1C (stereo not given) | 87.9% (inactive)
23 | CC(=Nc1ccc(N(C)C)cc1)c1ccccc1 | 26.1% (inactive)
24 | Cc1ccc(-c2nc(C(Cl)Cl)nc3cc(C)nn23)cc1 | -1.36% (active)
25 | O=C1Nc2ccc(Cl)cc2/C1=C\c1c(-c2ccc(F)cc2)nc2ccccn12 | -37.7% (active)
26 | C=C[C@@]1(C)CC(=O)[C@@H](C(C)(C)c2cn(C)c3ccc(Br)cc23)C[C@@H]1O[Si](C)(C)C(C)(C)C | 106% (inactive)
27 | CCN(CC)CC#CCOC(=O)[C@]1(C)CCC[C@@]2(C)[C@H]1CC(C=O)=C1C=C(C(C)C)CC[C@@H]12 | 51.6% (inactive)
28 | CC(=O)O[C@H]1[C@@H]2OC(=O)C(CSc3ccccc3)[C@@H]2C[C@H]2O[C@]2(C)CC/C=C(\C)CCC[C@@H]1C (stereo not given in full) | 25.8% (inactive)
29 | CC1=C2[C@@H](CC1)[C@]1(C)O[C@@](C(C)C)(C[C@H]1OC(=O)[C@H](C)O)[C@H]2OC(=O)/C=C/c1ccccc1 | 89.1% (inactive)
30 | CC#Cc1nc(Nc2cc(C)[nH]n2)c2ccccc2n1 | 4.13% [100 µM] (active)
31 | O=C(Nc1ccc(Cl)cc1)c1cc2cc(F)ccc2cc1O | -4.75% (active)
32 | O=C1CCNC1 | 103% (inactive)
33 | N#CCc1csc(Cc2ccccc2)n1 | 95.7% (inactive)
34 | COc1ccc(O)c(N=Nc2nccs2)c1 | -22.5% (active)
35 | CC(=O)C[n+]1ccc(C)cc1Sc1ccccc1C | 109% (inactive)
36 | Nc1ccc(Cl)c([N+](=O)[O-])c1 | 118% (inactive)
37 | CCOC(=O)c1c(C)nc2c(c1N)/C(=C/c1cccs1)C(=O)N2Cc1ccccc1 | 60.4% (inactive)
38 | O=C(O)c1ccc2c(c1)nc(Nc1cccc(Cl)c1)c1ccncc12 | -28.6% (active)
39 | C[Se]C(=O)CC1=C2C=C(F)C=CC2/C(=C\c2ccc(S(C)=O)cc2)C1C (stereo not given) | -40% (active)
40 | Cc1ccc(NC(=O)c2[nH]c(SCCN(C)C)nc2-c2ccc(F)cc2)cc1C#Cc1cnc2cccnn12 | -54.9% (active)
